{"source": "ChEMBL document CHEMBL1157539", "about": "“Thousands of chemical starting points for antimalarial lead identification” (Nature, 2010)", "data": [{"system": "Plasmodium falciparum", "assay": "GSK_TCMDC: Inhibition of Plasmodium falciparum 3D7 in whole red blood cells, using parasite LDH activity as an index of growth. Test compounds present at 2uM", "type": "functional", "units": {"Inhibition": "%"}, "values": [{"compound": "COc1ccccc1-c1[nH]c2ccccc2c1CN1CCC(c2c(C)cccc2C)CC1", "Inhibition": 96}, {"compound": "Cc1cc(C(=O)NCc2ccc(-c3c(C)noc3C)cc2)n(-c2ccc(Cl)cc2)n1", "Inhibition": 100}, {"compound": "Cn1cncc1C(=O)Nc1cccc(-c2csc(-c3nc4ccccc4[nH]3)c2)c1", "Inhibition": 100}, {"compound": "CC1CN(c2cnn(C/C=C/c3ccc(NC(=O)c4ccc5nonc5c4)cc3)c(=O)c2Cl)CC(C)N1.O=C(O)C(F)(F)F", "note": "(stereo unspecified)", "Inhibition": 94}]}, {"system": "Plasmodium falciparum", "assay": "GSK_TCMDC: Inhibition of Plasmodium falciparum Dd2 in whole red blood cells, using parasite LDH activity as an index of growth. Test compounds present at 2uM", "type": "functional", "units": {"Inhibition": "%"}, "values": [{"compound": "C=CCN(C(=O)c1ccc(Cl)c([N+](=O)[O-])c1)c1nc(-c2ccccc2)cs1", "Inhibition": 99}, {"compound": "N=C(N)CCN(Cc1ccccc1)c1ccc(Cl)cc1", "Inhibition": 98}, {"compound": "O=C(Nc1cccc(-c2csc(-c3nc4ccccc4[nH]3)c2)c1)c1cc(=O)c2ccccc2[nH]1", "Inhibition": 39}, {"compound": "O=C(Nc1ccc(Cn2ncc(N3CCCNCC3)c(Cl)c2=O)cc1)Nc1ccc(C(F)(F)F)cc1.O=C(O)C(F)(F)F", "Inhibition": 58}, {"compound": "O=C(Nc1cc(F)cc(F)c1)N[C@H]1CCN(CCCCCNC(=O)C2CC2c2ccc(Cl)c(Cl)c2)C1", "note": "(stereo partly specified)", "Inhibition": 0}, {"compound": "COc1cccc(C2C(C(=O)Nc3ccccc3)=C(C)N=c3sc(=Cc4ccc(O)cc4)c(=O)n32)c1", "note": "(stereo unspecified)", "Inhibition": 97}, {"compound": "O=C(Nc1cccc(CN2CCCN(Cc3ccsc3)CC2)c1)c1ccc(-c2ccccc2)cc1.O=C(O)C(F)(F)F", "Inhibition": 11}, {"compound": "c1ccc(-c2csc(Nc3nc4cc5c(cc4s3)OCO5)n2)nc1", "Inhibition": 99}, {"compound": "Cn1nc(-c2ccc(NC(=O)Nc3cc(C(F)(F)F)ccc3F)c(F)c2)c2cnc(NCCCN3CCOCC3)nc21.O=C(O)C(F)(F)F", "Inhibition": 62}, {"compound": "CCc1cn(CCOC)c2ccc(C(=O)N[C@@H](Cc3ccccc3)[C@H](O)CNC(C)(C)CCCC(C)C)cc12.O=CO", "Inhibition": 98}, {"compound": "Cc1cc(C)cc(OCC(O)CN(Cc2cc(Cl)cc(Cl)c2)C(=O)Nc2ccc([N+](=O)[O-])cc2)c1", "note": "(stereo unspecified)", "Inhibition": 38}, {"compound": "COc1ccc(NC(=O)C2c3ccccc3C(=O)N(C3CCCC3)C2c2cccs2)cc1", "note": "(stereo unspecified)", "Inhibition": 75}, {"compound": "O=C(Nc1ccc(Cl)c(C(F)(F)F)c1)N[C@H]1CCN(CCCCCNC(=O)C2CC2c2ccc(Cl)c(Cl)c2)C1", "note": "(stereo partly specified)", "Inhibition": 0}, {"compound": "O=C(NCC1CCC1)c1cnc(Nc2cccc(Cl)c2)nc1N1CCC1", "Inhibition": 75}, {"compound": "COc1cc(NCCCCNc2ccc(Cl)c(Cl)c2)nc2ccccc12", "Inhibition": 68}, {"compound": "Fc1ccccc1C=NN=c1cc[nH]c2ccccc12", "Inhibition": 26}, {"compound": "N#Cc1ccc(NC(=O)NC2CCN(CCCCCNC(=O)/C=C/c3ccc(Cl)c(Cl)c3)CC2)cc1", "Inhibition": 4}, {"compound": "Cc1nc(C)c(CC(=O)Nc2ccc(-c3cccc(-c4nc5cc(C(F)(F)F)ccc5[nH]4)c3)cc2)s1", "Inhibition": 4}, {"compound": "COc1ccc2nc(C)cc(NCc3ccc4ccccc4c3)c2c1.Cl", "Inhibition": 75}, {"compound": "CCN(CC)CCN(CCCc1ccc(-c2ccc(C(F)(F)F)cc2)cc1)C(=O)Cn1c(CCc2cccc(F)c2F)nc(=O)c2c1CCC2.O=C(O)C(O)C(O)C(=O)O", "Inhibition": 27}, {"compound": "Cc1cc(N(C)C)nc(Nc2ccc(NC(=O)c3ccccc3F)cc2)n1", "Inhibition": 26}, {"compound": "N#Cc1ccc(-c2ccc(OCC(O)CN3CCCN(C(=O)C(c4ccc5c(c4)OCO5)N4CCN(C/C=C/c5ccccc5)CC4)CC3)cc2)cc1", "note": "(stereo unspecified)", "Inhibition": 77}, {"compound": "Cc1c(S(=O)(=O)Nc2ccc3ccn(CCN(C)C)c3c2)sc2ccc(Cl)cc12.Cl", "Inhibition": 94}, {"compound": "O=C(Nc1ccc2[nH]c(-c3ccc4nc(NC(=O)C5CCCCC5)sc4c3)nc2c1)C1CCCCC1", "Inhibition": 68}, {"compound": "COc1ccc2c(c1C1CCN(CCCCNC(=O)c3ccc(NC(=O)c4ccc(Cl)cc4)cc3)CC1)CCCC2", "Inhibition": 99}, {"compound": "COc1cc(C(=O)N2CCN(C(C)C)CC2)ccc1CN(C)CCCN1CCN(c2cccc(Cl)c2Cl)CC1.Cl", "Inhibition": 87}, {"compound": "CCn1c2ccccc2c2cc(Cc3cnc(N)nc3N)ccc21.Cl", "Inhibition": 0}, {"compound": "CN(C)CCN(C)Cc1cccc(-c2ccc3c(Nc4ccc(F)cc4Cl)ccnc3c2)c1", "Inhibition": 100}, {"compound": "Cc1n[nH]c2ccc(-c3cc(OC[C@@H](N)Cc4ccccc4)cnc3-c3cc4ccccc4s3)cc12.O=C(O)C(F)(F)F", "Inhibition": 68}, {"compound": "Clc1ccc(CNc2nc(NCCc3c[nH]cn3)nc(NC3CCCCC3)n2)cc1", "Inhibition": 1}, {"compound": "COc1ccc(C(=O)N2CCC3(CC2)C(=O)N(CC(=O)NCC2CCCCC2)CN3c2ccccc2)cc1", "Inhibition": 99}, {"compound": "OCCN1CCN(c2nc(Nc3cccc(F)c3)c3cnn(-c4ccccc4)c3n2)CC1", "Inhibition": 76}]}]}
